# Legend:
# Conditions in all cases: concentration: 1 μM, replicates: in singlicate; n = 1
# TNNI3K = system: TNNI3K
# TRKA = system: T1, TRKA
# T1 construct: gene NTRK1
# TRKB = system: TRKB
# TRKC = system: T2, TRKC
# T2 construct: gene NTRK3
# TRPM6 = system: TRPM6
# TSSK1B = system: TSSK1B
# TSSK3 = system: TSSK3
# TTK = system: TTK
# TXK = system: TXK
# [1] = system: TYK2(JH1domain-catalytic)
# [2] = system: TYK2(JH2domain-pseudokinase)
# TYRO3 = system: TYRO3
# ULK1 = system: ULK1
# ULK2 = system: ULK2
# ULK3 = system: ULK3
# VEGFR2 = system: T3, VEGFR2
# T3 construct: gene KDR
# VPS34 = system: T4, VPS34
# T4 construct: gene PIK3C3
# VRK2 = system: VRK2
# WEE1 = system: WEE1
# WEE2 = system: WEE2
# 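Further: KINOMEscan kinase panel screen.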
compound,measurement,setting,value
COc1cc(Nc2nccc(N3CCC(NC(=O)c4cc5ccccc5s4)C3)n2)cc(OC)c1OC (stereo not shown) [GSK1379760],%Inh,TNNI3K,0%
same,%Inh,TRKA,21%
same,%Inh,TRKB,0%
same,%Inh,TRKC,35%
same,%Inh,TRPM6,17%
same,%Inh,TSSK1B,0%
same,%Inh,TSSK3,26%
same,%Inh,TTK,0%
same,%Inh,TXK,0%
same,%Inh,[1],28%
same,%Inh,[2],6%
same,%Inh,TYRO3,0%
same,%Inh,ULK1,1%
same,%Inh,ULK2,0%
same,%Inh,ULK3,64%
same,%Inh,VEGFR2,0%
same,%Inh,VPS34,33%
same,%Inh,VRK2,20%
same,%Inh,WEE1,8%
same,%Inh,WEE2,0%
CCCCc1nn2ncccc2c1-c1ccnc(Nc2ccc(N3CCN(C)CC3)cc2)n1 [GW684941],%Inh,TNNI3K,41%
same,%Inh,TRKA,88%
same,%Inh,TRKB,78%
same,%Inh,TRKC,66%
same,%Inh,TRPM6,61%
same,%Inh,TSSK1B,9%
same,%Inh,TSSK3,7%
same,%Inh,TTK,50%
same,%Inh,TXK,74%
same,%Inh,[1],44%
same,%Inh,[2],93%
same,%Inh,TYRO3,1%
same,%Inh,ULK1,23%
same,%Inh,ULK2,6%
same,%Inh,ULK3,17%
same,%Inh,VEGFR2,94%
same,%Inh,VPS34,15%
same,%Inh,VRK2,50%
same,%Inh,WEE1,4%
same,%Inh,WEE2,9%
COc1cc(Nc2nccc(-c3c(-c4cccc(NC(=O)c5c(F)cccc5F)c4)nn4ccccc34)n2)cc(OC)c1OC [GSK323521],%Inh,TNNI3K,3%
same,%Inh,TRKA,78%
same,%Inh,TRKB,35%
same,%Inh,TRKC,40%
same,%Inh,TRPM6,16%
same,%Inh,TSSK1B,0%
same,%Inh,TSSK3,20%
same,%Inh,TTK,10%
same,%Inh,TXK,0%
same,%Inh,[1],0%
same,%Inh,[2],0%
same,%Inh,TYRO3,0%
same,%Inh,ULK1,0%
same,%Inh,ULK2,0%
same,%Inh,ULK3,18%
same,%Inh,VEGFR2,0%
same,%Inh,VPS34,12%
same,%Inh,VRK2,0%
same,%Inh,WEE1,0%
same,%Inh,WEE2,6%
COc1ccc(CNC(=O)NC2CCN(c3ccnc(Nc4ccc(F)cc4)n3)CC2)cc1 [GSK1379788],%Inh,TNNI3K,0%
same,%Inh,TRKA,0%
same,%Inh,TRKB,0%
same,%Inh,TRKC,6%
same,%Inh,TRPM6,0%
same,%Inh,TSSK1B,1%
same,%Inh,TSSK3,18%
same,%Inh,TTK,0%
same,%Inh,TXK,3%
same,%Inh,[1],21%
same,%Inh,[2],35%
same,%Inh,TYRO3,0%
same,%Inh,ULK1,0%
same,%Inh,ULK2,0%
same,%Inh,ULK3,0%
same,%Inh,VEGFR2,0%
same,%Inh,VPS34,17%
same,%Inh,VRK2,14%
same,%Inh,WEE1,39%
same,%Inh,WEE2,0%
NCCCC(NC(=O)c1cc(Br)c(-c2ccnc3[nH]ccc23)s1)c1ccccc1.O=C(O)C(F)(F)F.O=C(O)C(F)(F)F (stereo not shown) [GSK1287544],%Inh,TNNI3K,0%
same,%Inh,TRKA,53%
same,%Inh,TRKB,11%
same,%Inh,TRKC,17%
same,%Inh,TRPM6,16%
same,%Inh,TSSK1B,17%
same,%Inh,TSSK3,1%
same,%Inh,TTK,21%
same,%Inh,TXK,18%
same,%Inh,[1],75%
same,%Inh,[2],6%
same,%Inh,TYRO3,0%
same,%Inh,ULK1,54%
same,%Inh,ULK2,0%
same,%Inh,ULK3,13%
same,%Inh,VEGFR2,3%
same,%Inh,VPS34,28%
same,%Inh,VRK2,0%
same,%Inh,WEE1,2%
same,%Inh,WEE2,4%
Clc1ccc(-c2nn3ncccc3c2-c2ccnc(Nc3ccc4c(c3)OCCO4)n2)cc1 [GW829116],%Inh,TNNI3K,0%
same,%Inh,TRKA,0%
same,%Inh,TRKB,0%
same,%Inh,TRKC,0%
same,%Inh,TRPM6,7%
same,%Inh,TSSK1B,0%
same,%Inh,TSSK3,0%
same,%Inh,TTK,2%
same,%Inh,TXK,0%
same,%Inh,[1],0%
same,%Inh,[2],0%
same,%Inh,TYRO3,0%
same,%Inh,ULK1,0%
same,%Inh,ULK2,0%
same,%Inh,ULK3,0%
same,%Inh,VEGFR2,29%
same,%Inh,VPS34,0%
same,%Inh,VRK2,16%
same,%Inh,WEE1,0%
same,%Inh,WEE2,0%
CN(C)S(=O)(=O)c1cc(-c2ccc3nccc(-c4cccc(S(N)(=O)=O)c4)c3c2)cnc1N [GSK1669921],%Inh,TNNI3K,8%
same,%Inh,TRKA,87%
same,%Inh,TRKB,0%
same,%Inh,TRKC,48%
same,%Inh,TRPM6,4%
same,%Inh,TSSK1B,3%
same,%Inh,TSSK3,18%
same,%Inh,TTK,47%
same,%Inh,TXK,26%
same,%Inh,[1],13%
same,%Inh,[2],23%
same,%Inh,TYRO3,0%
same,%Inh,ULK1,8%
same,%Inh,ULK2,0%
same,%Inh,ULK3,6%
same,%Inh,VEGFR2,29%
same,%Inh,VPS34,92.7%
same,%Inh,VRK2,7%
same,%Inh,WEE1,9%
same,%Inh,WEE2,17%
COc1cc2c(cc1OCCN1CCNCC1)ncc1c3ccc(C#N)cc3[nH]c21,%Inh,TNNI3K,0%
same,%Inh,TRKA,99.8%
same,%Inh,TRKB,94.1%
same,%Inh,TRKC,77%
same,%Inh,TRPM6,100%
same,%Inh,TSSK1B,22%
same,%Inh,TSSK3,15%
same,%Inh,TTK,0%
same,%Inh,TXK,11%
same,%Inh,[1],50%
same,%Inh,[2],15%
same,%Inh,TYRO3,0%
same,%Inh,ULK1,91.9%
same,%Inh,ULK2,99.8%
same,%Inh,ULK3,47%
same,%Inh,VEGFR2,49%
same,%Inh,VPS34,0%
same,%Inh,VRK2,15%
same,%Inh,WEE1,0%
same,%Inh,WEE2,0%
Cn1cc(-c2ccc3c(c2)CCN3C(=O)Cc2cccc(Cl)c2)c2c(N)ncnc21 [GSK2606590],%Inh,TNNI3K,0%
same,%Inh,TRKA,73%
same,%Inh,TRKB,54%
same,%Inh,TRKC,57%
same,%Inh,TRPM6,0%
same,%Inh,TSSK1B,20%
same,%Inh,TSSK3,17%
same,%Inh,TTK,30%
same,%Inh,TXK,0%
same,%Inh,[1],10%
same,%Inh,[2],13%
same,%Inh,TYRO3,0%
same,%Inh,ULK1,11%
same,%Inh,ULK2,0%
same,%Inh,ULK3,18%
same,%Inh,VEGFR2,49%
same,%Inh,VPS34,1%
same,%Inh,VRK2,0%
same,%Inh,WEE1,0%
same,%Inh,WEE2,0%
Cc1cccc(NC(=O)Nc2ccc(Oc3ncnc4ccn(C)c34)cc2)c1,%Inh,TNNI3K,0%
same,%Inh,TRKA,20%
same,%Inh,TRKB,35%
same,%Inh,TRKC,57%
same,%Inh,TRPM6,0%
same,%Inh,TSSK1B,19%
same,%Inh,TSSK3,0%
same,%Inh,TTK,0%
same,%Inh,TXK,0%
same,%Inh,[1],0%
same,%Inh,[2],0%
same,%Inh,TYRO3,0%
same,%Inh,ULK1,0%
same,%Inh,ULK2,0%
same,%Inh,ULK3,2%
same,%Inh,VEGFR2,99.7%
same,%Inh,VPS34,0%
same,%Inh,VRK2,0%
same,%Inh,WEE1,0%
same,%Inh,WEE2,0%
O=C(Nc1n[nH]c2nc(-c3ccc(O)cc3)ccc12)C1CC1 [SB-710363],%Inh,TNNI3K,0%
same,%Inh,TRKA,26%
same,%Inh,TRKB,0%
same,%Inh,TRKC,41%
same,%Inh,TRPM6,0%
same,%Inh,TSSK1B,0%
same,%Inh,TSSK3,37%
same,%Inh,TTK,0%
same,%Inh,TXK,0%
same,%Inh,[1],9%
same,%Inh,[2],0%
same,%Inh,TYRO3,0%
same,%Inh,ULK1,2%
same,%Inh,ULK2,21%
same,%Inh,ULK3,29%
same,%Inh,VEGFR2,26%
same,%Inh,VPS34,0%
same,%Inh,VRK2,0%
same,%Inh,WEE1,0%
same,%Inh,WEE2,1%
Cc1cccc(Nc2nc(N[C@H]3CCNC3)ncc2C(N)=O)c1.Cl [GSK2197149],%Inh,TNNI3K,0%
same,%Inh,TRKA,93.3%
same,%Inh,TRKB,0%
same,%Inh,TRKC,18%
same,%Inh,TRPM6,34%
same,%Inh,TSSK1B,13%
same,%Inh,TSSK3,29%
same,%Inh,TTK,29%
same,%Inh,TXK,15%
same,%Inh,[1],46%
same,%Inh,[2],97.7%
same,%Inh,TYRO3,0%
same,%Inh,ULK1,30%
same,%Inh,ULK2,11%
same,%Inh,ULK3,42%
same,%Inh,VEGFR2,0%
same,%Inh,VPS34,13%
same,%Inh,VRK2,22%
same,%Inh,WEE1,0%
same,%Inh,WEE2,8%
CC(C)(C)c1ccc2nccc(Nc3cccc(O)c3)c2c1 [GW856795],%Inh,TNNI3K,0%
same,%Inh,TRKA,72%
same,%Inh,TRKB,40%
same,%Inh,TRKC,31%
same,%Inh,TRPM6,0%
same,%Inh,TSSK1B,0%
same,%Inh,TSSK3,60%
same,%Inh,TTK,0%
same,%Inh,TXK,79%
same,%Inh,[1],42%
same,%Inh,[2],32%
same,%Inh,TYRO3,0%
same,%Inh,ULK1,0%
same,%Inh,ULK2,19%
same,%Inh,ULK3,0%
same,%Inh,VEGFR2,50%
same,%Inh,VPS34,52%
same,%Inh,VRK2,100%
same,%Inh,WEE1,0%
same,%Inh,WEE2,13%
Cl.Cl.NCC(NC(=O)c1cc(-c2ccccc2)c(-c2ccnc3[nH]ccc23)s1)c1ccccc1 (stereo not shown) [GSK1321561],%Inh,TNNI3K,18%
same,%Inh,TRKA,58%
same,%Inh,TRKB,26%
same,%Inh,TRKC,6%
same,%Inh,TRPM6,28%
same,%Inh,TSSK1B,0%
same,%Inh,TSSK3,18%
same,%Inh,TTK,0%
same,%Inh,TXK,45%
same,%Inh,[1],20%
same,%Inh,[2],2%
same,%Inh,TYRO3,0%
same,%Inh,ULK1,8%
same,%Inh,ULK2,0%
same,%Inh,ULK3,9%
same,%Inh,VEGFR2,0%
same,%Inh,VPS34,6%
same,%Inh,VRK2,0%
same,%Inh,WEE1,17%
same,%Inh,WEE2,0%
Nc1ncc(-c2cccnc2)c2scc(-c3ccc4c(c3)CCN4C(=O)Cc3ccccc3)c12 [GSK683281],%Inh,TNNI3K,20%
same,%Inh,TRKA,22%
same,%Inh,TRKB,0%
same,%Inh,TRKC,0%
same,%Inh,TRPM6,40%
same,%Inh,TSSK1B,20%
same,%Inh,TSSK3,22%
same,%Inh,TTK,0%
same,%Inh,TXK,10%
same,%Inh,[1],11%
same,%Inh,[2],0%
same,%Inh,TYRO3,15%
same,%Inh,ULK1,7%
same,%Inh,ULK2,0%
same,%Inh,ULK3,10%
same,%Inh,VEGFR2,30%
same,%Inh,VPS34,29%
same,%Inh,VRK2,0%
same,%Inh,WEE1,22%
same,%Inh,WEE2,17%
Nc1n[nH]c2cnc(-c3ccccc3)cc12 [SB-642124],%Inh,TNNI3K,0%
same,%Inh,TRKA,0%
same,%Inh,TRKB,28%
same,%Inh,TRKC,20%
same,%Inh,TRPM6,9%
same,%Inh,TSSK1B,30%
same,%Inh,TSSK3,12%
same,%Inh,TTK,0%
same,%Inh,TXK,3%
same,%Inh,[1],79%
same,%Inh,[2],85%
same,%Inh,TYRO3,9%
same,%Inh,ULK1,50%
same,%Inh,ULK2,22%
same,%Inh,ULK3,35%
same,%Inh,VEGFR2,0%
same,%Inh,VPS34,0%
same,%Inh,VRK2,35%
same,%Inh,WEE1,19%
same,%Inh,WEE2,0%
Cl.Cl.NCC(C(=O)Nc1cc(Br)c(-c2ccnc3[nH]ccc23)s1)c1ccccc1 (stereo not shown) [GSK1269851],%Inh,TNNI3K,12%
same,%Inh,TRKA,19%
same,%Inh,TRKB,28%
same,%Inh,TRKC,31%
same,%Inh,TRPM6,7%
same,%Inh,TSSK1B,21%
same,%Inh,TSSK3,4%
same,%Inh,TTK,0%
same,%Inh,TXK,0%
same,%Inh,[1],22%
same,%Inh,[2],18%
same,%Inh,TYRO3,0%
same,%Inh,ULK1,23%
same,%Inh,ULK2,0%
same,%Inh,ULK3,15%
same,%Inh,VEGFR2,0%
same,%Inh,VPS34,0%
same,%Inh,VRK2,0%
same,%Inh,WEE1,0%
same,%Inh,WEE2,22%

# Reference: publication PMC5540273 (PLoS ONE, 2017)
